Measurements published in PubChem BioAssay (Tox21).
“And” between values parts separate entries of the source, which are not always exact repeats. Equal values may be shown once. Records with an inconclusive call do not appear. A call without a number means that no potency is given here. Where a structure was tested more than once in an assay, its records may differ in their call. The source made the active and inactive calls. Unless noted, calls come from the whole dose curve; as a rule, active = well fitted curve in the direction sought with a large enough effect in the repeat runs; inconclusive = weak or mixed curves; inactive = no such curve, though single readings can be large; an effect the other way counts as inactive or inconclusive.

Tests used:
[1] = qHTS assay for small molecule agonists of the p53 signaling pathway - cell viability (AID 651633; calls by dose curve;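 note: p53RE-bla HCT reporter cells with a stable beta-lactamase p53 reporter; series mostly up to about 83 µM; nearly all actives have a fitted effect of over 30% in size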)
How it was run: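 p53RE-bla cells, seeded at 4,000 per well and rested 5 h at 37 C/5% CO2, received compounds in DMSO for 16 h at 37 C. CellTiter-Glo was then added, and luminescence was read after 30 min at room temperature to gauge cytotoxicity.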

[2] = qHTS assay for small molecules that induce genotoxicity in human embryonic kidney cells expressing luciferase-tagged ATAD5 - cell viability (AID 651634; calls by dose curve; note: nearly all actives have a fitted effect of over 25% in size)
How it was run: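 Cytotoxicity counter-readout: after 15.5 hr compound treatment at 37C, live-cell protease activity in ATAD5-luciferase HEK293T cells measured by CellTiter-Fluor fluorescence, 30 min development at 37C.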

[3] = qHTS assay for small molecule disruptors of the mitochondrial membrane potential - cell viability (AID 720634; calls by dose curve;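 note: human HepG2 liver cancer cells; series mostly up to about 83 µM; nearly all actives have a fitted effect of over 20% in size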)
How it was run: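 Cytotoxicity was quantified from ATP content by CellTiter-Glo luminescence in the same wells as the MMP dye read-out. HepG2 (2,000 cells/well) were plated overnight and exposed to compounds for 1 hr at 37 C.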

[4] = qHTS assay for small molecule disruptors of the mitochondrial membrane potential (AID 720635); note: potency is the fitted concentration of half-maximal effect
How it was run: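 HepG2 cells (2,000/well) attached overnight at 37C, then took compound for 1 hr at 37C, 5% CO2. Mito-MPS dye was added for 30 min; fluorescence was read at 490/535 nm (monomers) and 540/590 nm (aggregates).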

[5] = qHTS assay to test for compound auto fluorescence at 590 nm (red) in HepG2 cells (AID 720674)
How it was run: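 Intrinsic compound fluorescence in the red window (Ex/Em 540/590 nm) is measured in attached HepG2 cells exposed for 1 hr, DMSO vehicle as baseline, benchmarked to Rose Bengal sodium.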

[6] = qHTS assay to test for compound auto fluorescence at 535 nm (green) in HepG2 cells (AID 720675)
[7] = qHTS assay to test for compound auto fluorescence at 460 nm (blue) in HEK293 cells (AID 720678)
How it was run: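 Blue-channel (Ex/Em 405/460 nm) intensity measured in HEK293 cultures after overnight compound exposure at 37C; signal expressed relative to triamterene. Cells plated 2,000 per well in 10% dialyzed FBS medium and allowed 4-5 hr to attach.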

[8] = qHTS assay to test for compound auto fluorescence at 590 nm (red) in HEK293 cells (AID 720679)
How it was run: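 Red-channel autofluorescence (Ex/Em 540/590 nm; Rose Bengal sodium reference) was measured after overnight 37C, 5% CO2 exposure of attached HEK293 cells, 2,000 per well in medium with 10% dialyzed FBS.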

[9] = qHTS assay to test for compound auto fluorescence at 535 nm (green) in HEK293 cells (AID 720680)
[10] = qHTS assay to test for compound auto fluorescence at 460 nm (blue) in HEK293 cell free culture (AID 720681)
How it was run: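 Test compounds were pinned into cell-free culture medium (DMEM with 10% FBS) and fluorescence was read directly at Ex/Em 405/460 nm. Signals were expressed as fluorescence equivalents of triamterene, with DMSO vehicle as control.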

[11] = qHTS assay to test for compound auto fluorescence at 535 nm (green) in HEK293 cell free culture (AID 720682)
How it was run: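 Intrinsic compound fluorescence is measured in culture medium containing 10% FBS, with excitation at 485 nm and detection at 535 nm, referenced to fluorescein.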

[12] = qHTS assay to test for compound auto fluorescence at 590 nm (red) in HEK293 cell free culture (AID 720683)
How it was run: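 Tox21 10K library compounds were pinned into cell-free DMEM with 10% FBS and fluorescence was read at excitation 540 nm. Activity is expressed as Rose Bengal sodium equivalency.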

[13] = qHTS assay to test for compound auto fluorescence at 590 nm (red) in HepG2 cell free culture (AID 720684)
How it was run: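 Readout: intrinsic compound fluorescence at 590 nm emission after 540 nm excitation, scaled to Rose Bengal sodium. Matrix was cell-free MEM with 10% FBS; DMSO vehicle wells served as control.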

[14] = qHTS assay to test for compound auto fluorescence at 460 nm (blue) in HepG2 cell free culture (AID 720685)
How it was run: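 Cell-free plates of MEM plus 10% FBS received 23 nL compound or DMSO vehicle; blue-channel (405/460 nm) intensity scored against triamterene as reference fluorophore.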

[15] = qHTS assay to test for compound auto fluorescence at 535 nm (green) in HepG2 cell free culture (AID 720686)
[16] = qHTS assay to test for compound auto fluorescence at 460 nm (blue) in HepG2 cells (AID 720687)
How it was run: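 Cells (2,000/well in MEM with 10% FBS) attached overnight at 37 C, then were exposed to compound or DMSO for 1 hr at 37 C, 5% CO2. Fluorescence read at Ex/Em 405/460 nm, expressed as triamterene-equivalent signal.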

[17] = target: Glucocorticoid receptor (Homo sapiens) (UniProt P04150); test: qHTS assay to identify small molecule agonists of the glucocorticoid receptor (GR) signaling pathway (AID 720691; active = well fitted activation curve with a large enough effect in the signal ratio in the repeat runs, not every such curve was filed as active; the % refers to the signal ratio)
Chain of Glucocorticoid receptor (Homo sapiens) (P04150 whole entry, looked up): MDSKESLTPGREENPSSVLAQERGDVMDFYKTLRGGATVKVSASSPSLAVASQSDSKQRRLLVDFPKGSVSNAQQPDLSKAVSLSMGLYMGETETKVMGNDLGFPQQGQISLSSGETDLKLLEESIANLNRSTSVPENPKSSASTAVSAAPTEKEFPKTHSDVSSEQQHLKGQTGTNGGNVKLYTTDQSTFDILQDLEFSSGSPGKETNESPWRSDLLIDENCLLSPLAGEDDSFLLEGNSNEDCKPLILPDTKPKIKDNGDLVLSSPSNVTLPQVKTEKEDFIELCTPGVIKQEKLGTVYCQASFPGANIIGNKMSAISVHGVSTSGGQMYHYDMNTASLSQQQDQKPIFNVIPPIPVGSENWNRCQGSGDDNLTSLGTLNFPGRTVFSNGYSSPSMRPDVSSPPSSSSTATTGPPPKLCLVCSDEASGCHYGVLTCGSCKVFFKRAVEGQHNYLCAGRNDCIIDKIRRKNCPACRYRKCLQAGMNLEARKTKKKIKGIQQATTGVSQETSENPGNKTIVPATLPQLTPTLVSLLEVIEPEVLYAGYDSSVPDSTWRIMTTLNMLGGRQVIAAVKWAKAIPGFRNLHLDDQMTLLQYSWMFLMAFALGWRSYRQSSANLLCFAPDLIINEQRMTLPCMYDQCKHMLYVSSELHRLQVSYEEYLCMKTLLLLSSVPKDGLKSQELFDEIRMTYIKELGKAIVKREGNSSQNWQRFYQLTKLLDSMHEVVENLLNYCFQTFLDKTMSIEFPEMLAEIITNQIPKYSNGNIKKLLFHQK
How it was run: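 Agonist-mode qHTS in HeLa cells stably expressing a glucocorticoid-response-element beta-lactamase reporter. Fluorescence intensity read with FRET substrate (2 h, room temperature) after 18 h compound treatment at 37 C.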

[18] = target: Glucocorticoid receptor (Homo sapiens) (UniProt P04150); test: qHTS assay to identify small molecule antagonists of the glucocorticoid receptor (GR) signaling pathway (AID 720692; active = well fitted inhibition curve with a large enough effect in the signal ratio in the repeat runs, not every such curve was filed as active; the % refers to the signal ratio)
How it was run: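 Inhibition of dexamethasone-driven (5 nM final) beta-lactamase expression was measured in GRE-reporter HeLa cells over 18 h at 37C. Fluorescence was read after 2 h with the B/G FRET substrate at room temperature.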

[19] = qHTS assay for small molecules that induce genotoxicity in human embryonic kidney cells expressing luciferase-tagged ATAD5 (AID 651632); note: nearly all actives have a fitted effect of over 15% in size
How it was run: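 A rise in luciferase signal from ATAD5-tagged HEK293T cells marks genetic stress. Cells were exposed to compounds for 16 hr at 37C, 5% CO2, then luciferase was quantified after a 30 min room-temperature incubation with Amplite.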

SMILES | Potency [1] | Potency [2] | Potency [3] | Potency [4] | outcome [5] | outcome [6] | Potency [7] | outcome [8] | outcome [9] | Potency [10] | outcome [11] | outcome [12] | outcome [13] | Potency [14] | outcome [15] | Potency [16] | outcome [17] | Potency [18] | Potency [19]
Cc1ncc(CO)c(CO)c1O | inactive | inactive | inactive | inactive | inactive | inactive | inactive | inactive | inactive | inactive | inactive | inactive | inactive | inactive | inactive | inactive | – | – | –
CCCCCCCC(=O)O | inactive | inactive | inactive | inactive | inactive | inactive | inactive | inactive | inactive | inactive | inactive | inactive | inactive | inactive | inactive | inactive | inactive | inactive | –
NCCNCCNCCN | inactive | – | inactive | inactive | inactive | inactive | inactive | inactive | inactive | inactive | inactive | inactive | inactive | inactive | inactive | inactive | inactive | inactive | –
Cc1cccc(C)c1[N+](=O)[O-] | inactive | inactive | inactive | inactive | inactive | inactive | – | inactive | inactive | – | inactive | inactive | inactive | inactive | inactive | inactive | inactive | – | –
COC(=O)CCCCC(=O)OC | inactive | inactive | inactive | inactive | inactive | inactive | inactive | inactive | inactive | – | inactive | inactive | inactive | inactive | inactive | inactive | inactive | inactive | –
CC1(C)C(=O)N(Cl)C(=O)N1Cl | inactive | – | inactive | inactive | inactive | inactive | – | inactive | inactive | inactive | inactive | inactive | inactive | inactive | inactive | inactive | inactive | inactive | inactive
CCCCCCC(=O)O | inactive | – | inactive | inactive | inactive | inactive | – | inactive | inactive | – | inactive | inactive | inactive | inactive | inactive | inactive | inactive | inactive | –
c1cnc2c(c1)ccc1cccnc12 | inactive | – | inactive | 30.6 µM (active) | inactive | inactive | – | inactive | inactive | inactive | inactive | inactive | inactive | inactive | inactive | inactive | – | – | inactive
CCOC(=O)c1ccc(O)cc1 | inactive | – | inactive | inactive and 21.7 µM (active) | inactive | inactive | – | inactive | inactive | inactive | inactive | inactive | inactive | inactive | inactive | inactive | inactive | inactive | inactive
C[n+]1ccn(CCO)c1 | inactive | – | inactive | inactive | inactive | inactive | – | inactive | inactive | inactive | inactive | inactive | inactive | inactive | inactive | inactive | inactive | inactive | inactive
O=C(NCC1CCCCN1)c1cc(OCC(F)(F)F)ccc1OCC(F)(F)F (configuration not stated) | inactive | – | inactive | inactive | inactive | inactive | – | inactive | inactive | inactive | inactive | inactive | inactive | inactive | inactive | inactive | – | – | –
CC(C=O)Cc1ccc(C(C)(C)C)cc1 (configuration not stated) | inactive | inactive | inactive | 61.1 µM (active) | inactive | inactive | inactive | inactive | inactive | inactive | inactive | inactive | inactive | inactive | inactive | inactive | inactive | inactive | –
N[C@@H](Cc1cc(I)c(Oc2ccc(O)c(I)c2)c(I)c1)C(=O)O | inactive | inactive | inactive | 23.7 µM (active) | inactive | inactive | – | inactive | inactive | inactive | inactive | inactive | inactive | inactive | inactive | inactive | inactive | – | –
